Results taken from article PMC9911399, “Two distinct binding modes provide the RNA-binding protein RbFox with extraordinary sequence specificity”.
Changes are numbered by the printed parent chain; changes in the protein carry UniProt numbers. The full ranking holds about 16,000 sequences; the median of “ka relative to ugcaugu” is about 0.0091, and the highest 2% start at about 0.032. Only a selection was taken, and the highest values are over-represented in it overall.

T1: RBFOX1 RRM (Homo sapiens, UniProt Q9NWB1 109-208)
T1 sequence: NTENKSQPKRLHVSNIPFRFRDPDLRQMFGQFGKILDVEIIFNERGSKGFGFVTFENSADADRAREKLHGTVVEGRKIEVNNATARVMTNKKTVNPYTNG

B1: UCCGAUU (DNA:RNA)
RNA: GGGAGACCGGAAUUCAGAUUGUCCUCCGAUUUUAAAUCCCGUCGUAGCCACCA
DNA 1: CAATCTGAATTCCGGTCTCCC
DNA 2: TGGTGGCTACGACGGGATT
B2: CAACCGU (DNA:RNA)
RNA: B1 RNA with U25C, C26A, C27A, G28C, A29C, U30G
DNA 1: CAATCTGAATTCCGGTCTCCC
DNA 2: TGGTGGCTACGACGGGATT
B3: UACAUGG (DNA:RNA)
RNA: B1 RNA with C26A, G28A, A29U, U30G, U31G
DNA 1: CAATCTGAATTCCGGTCTCCC
DNA 2: TGGTGGCTACGACGGGATT
B4: UUGCUAC (DNA:RNA)
RNA: B1 RNA with C26U, C27G, G28C, A29U, U30A, U31C
DNA 1: CAATCTGAATTCCGGTCTCCC
DNA 2: TGGTGGCTACGACGGGATT
B5: GAUACGC (DNA:RNA)
RNA: GGGAGACCGGAAUUCAGAUUGUCCGAUACGCUUAAAUCCCGUCGUAGCCACCA
DNA 1: CAATCTGAATTCCGGTCTCCC
DNA 2: TGGTGGCTACGACGGGATT
B6: GGGUUUA (DNA:RNA)
RNA: B5 RNA with A26G, U27G, A28U, C29U, G30U, C31A
DNA 1: CAATCTGAATTCCGGTCTCCC
DNA 2: TGGTGGCTACGACGGGATT
B7: GGGGUUG (DNA:RNA)
RNA: B1 RNA with U25G, C26G, C27G, A29U, U31G
DNA 1: CAATCTGAATTCCGGTCTCCC
DNA 2: TGGTGGCTACGACGGGATT
B8: GGGGGGG (DNA:RNA)
RNA: B5 RNA with A26G, U27G, A28G, C29G, C31G
DNA 1: CAATCTGAATTCCGGTCTCCC
DNA 2: TGGTGGCTACGACGGGATT
B9: CGGGUUG (DNA:RNA)
RNA: B1 RNA with U25C, C26G, C27G, A29U, U31G
DNA 1: CAATCTGAATTCCGGTCTCCC
DNA 2: TGGTGGCTACGACGGGATT
B10: CGGGGGG (DNA:RNA)
RNA: B5 RNA with G25C, A26G, U27G, A28G, C29G, C31G
DNA 1: CAATCTGAATTCCGGTCTCCC
DNA 2: TGGTGGCTACGACGGGATT
B11: CGGGUUA (DNA:RNA)
RNA: B1 RNA with U25C, C26G, C27G, A29U, U31A
DNA 1: CAATCTGAATTCCGGTCTCCC
DNA 2: TGGTGGCTACGACGGGATT
B12: GUCGGGG (DNA:RNA)
RNA: B5 RNA with A26U, U27C, A28G, C29G, C31G
DNA 1: CAATCTGAATTCCGGTCTCCC
DNA 2: TGGTGGCTACGACGGGATT
B13: CACCGGG (DNA:RNA)
RNA: B5 RNA with G25C, U27C, A28C, C29G, C31G
DNA 1: CAATCTGAATTCCGGTCTCCC
DNA 2: TGGTGGCTACGACGGGATT
B14: GGGGUUA (DNA:RNA)
RNA: B1 RNA with U25G, C26G, C27G, A29U, U31A
DNA 1: CAATCTGAATTCCGGTCTCCC
DNA 2: TGGTGGCTACGACGGGATT

The binders below were run against T1, RBFOX1 RRM (assay: EMSA; HiTS-Eq, 1 nM pool, 10 min; buffer printed only for the single-RNA assays: 10 mM Tris pH 7.5, 150 mM NaCl, 3.4 mM EDTA, 0.001% NP-40, 30 C). Conditions: tags: His6 N-terminal (pET28a); label: 5' 32P.
Summary of the method: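 Purified wild-type or mutant RbFox RRM at increasing concentrations was equilibrated with 1 nM of 5′-radiolabelled RNA carrying 7 randomized nucleotides for 10 min in 50 µL. Unbound RNA was separated by 8% native PAGE and sequenced. Relative association constants came from read-count changes of each RNA species compared with the control reaction, normalised to the cognate motif.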
B1 was tested, and the binding signal was 0.00941 KA relative to UGCAUGU. With B2 the binding signal was 0.00135 KA relative to UGCAUGU. B3 was tested, and the binding signal was 0.0106 KA relative to UGCAUGU. For B4, the binding signal was 0.015 KA relative to UGCAUGU. For B5, the binding signal was 0.012 KA relative to UGCAUGU. For B6, the binding signal was 0.0165 KA relative to UGCAUGU. For B7, the binding signal was 0.0899 KA relative to UGCAUGU. B8 was tested, and the binding signal was 0.0247 KA relative to UGCAUGU. B9 was tested, and the binding signal was 0.0491 KA relative to UGCAUGU. For B10, the binding signal was 0.0136 KA relative to UGCAUGU. For B11, the binding signal was 0.0205 KA relative to UGCAUGU. In the case of B12, the binding signal is reported as 0.0181 KA relative to UGCAUGU. For B13, the binding signal was 0.00514 KA relative to UGCAUGU. B14 was tested, and the binding signal was 0.0364 KA relative to UGCAUGU.
